From PubChem
The sample as a whole holds a higher share of hits than the screen did.
Lassa entry inh: qHTS for Inhibitors of binding or entry into cells for Lassa Virus. Lassa virus pseudotype entry inhibition, cell reporter. Potency, µM (highest dose often 37.9 µM), actives largely listed as inhibitors. 1.2% of 300,000 active. AID 540256, 2011; calls by dose curve; tested in HEK293 cells; further: nearly all actives have a fitted effect of over 50% in size
AMA1 RON2 block: qHTS for Inhibitors of AMA1-RON; Towards Development of Antimalarial Drug Lead: Primary Screen; Plasmodium falciparum AMA1 (3D7) - RON2 peptide interaction; AlphaScreen AMA1-biotinylated RON2 peptide binding; Potency, µM (titrated, usually from 58.2 µM), usual class: inhibitors; 0.2% of 360,000 active; AID 720542, 2013; active means well fitted inhibition curve with a large enough effect; inconclusive means small, poorly fitted or top-dose-only effect; inactive means no such curve, though single readings can be large or run the other way; further: nearly all actives have a fitted effect of over 45% in size
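AMA1 (3D7) with his tag at 25 nM final met compounds first, then biotinylated RON2 peptide at 25 nM; detection used donor plus acceptor beads, 10 µg/mL apiece, read by AlphaScreen after 30 min at room temperature.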
Shiga inhibitor: A qHTS for Small Molecule Inhibitors of Shiga Toxin; Vero cells, Shiga toxin protein synthesis inhibition reporter; inhibition, % at 38.7 µM; 9.2% of 290,000 active; in the data active means inhibition mostly above about 28%, no sharp cut-off; inactive means mostly below about 43%
MARV entry inh: qHTS for inhibitors of binding or entry into cells for Marburg Virus | Marburg virus pseudotyped entry inhibition, cell reporter | Potency, µM (series often up to 37.8 µM), actives largely listed as inhibitors | 1.8% of 300,000 active | AID 540276, 2011; calls by dose curve; tested in HEK293 cells
CHX counter: Cycloheximide Counterscreen for Small Molecule Inhibitors of Shiga Toxin; max response, %; 12% of 300,000 active; cell reporter, cycloheximide protein synthesis inhibition counterscreen; AID 2314, 2010; in the data active means max response mostly above about 13%, no sharp cut-off; inactive means mostly below about 14%; further: read at 38.3 µM for the half of the compounds with a filed dose
Numbers stand for hits; . = inactive; ? = inconclusive; / = no result given; [ ] = remark or other dose.

SMILES | Lassa entry inh | AMA1 RON2 block | Shiga inhibitor | MARV entry inh | CHX counter
CC(C)(C)OC(=O)N1CCC(C(=O)Nc2cccc(C(=O)N3CCOCC3)c2)CC1 | ? | . | / | / | /
CCOC(=O)c1c(NC(=O)/C=C\C(=O)O)sc(C)c1-c1ccccc1 | . | . | . | . | .
O=C(Nc1ncccc1Cl)c1ccc2c(c1)OCCO2 | . | . | 84 | ? | 32
O=[N+]([O-])c1cccnc1NCCc1c[nH]c2ccccc12 | / | . | 68 | / | 31
O=c1cc(-c2ccsc2)oc2ccccc12 | / | . | / | / | /
C=C(C)COc1ccc(-c2nc(N)ncc2-c2ccc(Br)cc2)c(O)c1 | / | . | . | / | .
CN(C)CCCOc1ccc2c(c1)Sc1ccccc1CC2=O | . | . | . | ? | 21
O=C(Cc1cccs1)NNC(=S)NCc1ccco1 | . | . | . | ? | .
O=C(Nc1ccc(Cl)cc1)c1ccc2c(=O)n3c(nc2c1)CCCCC3 | / | . | 41 | / | 54
COc1ccccc1Nc1nnc(SCc2nnc(-c3cc(OC)c(OC)c(OC)c3)o2)s1 | . | . | . | ? | .
CNc1nnc(-c2ccc(N(C)C)cc2)s1 | ? | . | . | ? | 18
CN(Cc1ccc(Cl)cc1)C(=O)COC(=O)c1ccc(-c2ccc(O)cc2)cc1 | / | . | / | / | /
CCSC1=N/C(=C\c2ccc3c(c2)OCO3)C(=O)S1 | . | . | . | . | .
Cc1ccnc(Nc2ccc(CCO)cc2)n1 | / | . | / | / | /
CN(C)c1ccc(/C=N/NC(=O)CCCO)cc1 | . | . | 63.4 | ? | 41.4
CN(C)C(CNC(=O)/C=C/c1cccc(Cl)c1)c1ccccc1 (stereo not given) | . | . | . | ? | .
c1ccc(C2=NNC(c3ccccn3)=NN2)nc1 | / | . | 71 | / | 33
Cc1ccc(C(=O)CSc2nnc3n2CCCCC3)s1 | / | . | / | / | /
Cc1ccc(-c2csc(C(C#N)=C3CCCC3)n2)cc1 | ? | . | 73.6 | ? | 24.6
CN1CCN(C(=O)c2ccc3c(c2)N(Cc2ccc(F)cc2)C(=O)c2ccccc2S3(=O)=O)CC1 | ? | / | / | . | /
CC(=O)c1cccc(Nc2ccc3cc(S(=O)(=O)N4CCCC4)ccc3n2)c1 | . | / | / | / | /
COc1ccc2nc(Sc3c([N+](=O)[O-])nc(C)n3Cc3ccccc3)[nH]c2c1 | 16µM | . | . | ? | .
O=S(=O)(c1ccccc1)N1CC1c1ccccc1 (stereo not given) | ? | . | 38.1 | ? | 47.1
CS(=O)(=O)N1CCc2cc(S(=O)(=O)NCc3ccccc3Cl)ccc21 | . | / | / | / | /
Cc1cc(C)cc(OCCOc2cccc(C=C3C(=O)NC(=O)NC3=O)c2)c1 | / | . | 55 | / | 18
SMILES | Lassa entry inh | AMA1 RON2 block | Shiga inhibitor | MARV entry inh | CHX counter
COC(=O)CCCCCn1c(-c2ccccc2)cn2c3c(=O)n(C)c(=O)n(C)c3nc12 | ? | / | / | . | /
O=C(CSc1nnc(-c2ccccc2)o1)Nc1ccccc1F | / | . | . | / | 23
Cc1ccc(C(=O)NS(=O)(=O)c2ccc(N=NN(C)C)cc2)cc1 | . | . | . | . | .
O=C(/C=C/c1ccc(Cl)cc1)NC(=S)Nc1ccc(C(=O)O)cc1 | . | . | . | . | .
Cc1ccc(Oc2ccc(NC(=O)CCC(=O)OCC(=O)c3cccs3)cc2)cc1C | . | . | . | ? | 17
CS(=O)(=O)N(CC(=O)Nc1ccccc1C(=O)NCCc1ccccc1)c1ccc2c(c1)OCCO2 | . | . | . | . | 35
C(=N\Nc1nc2ccccc2s1)/c1ccco1 | ? | . | 45 | . | 44
CN(c1ccc(OCC(=O)NC2CCC(O)CC2)cc1)S(=O)(=O)c1ccc(Cl)cc1 (stereo not given) | . | . | / | . | /
Cc1ccc(C(=O)Nc2ccc(N3CCN(C)CC3)cc2)c(Cl)c1 | . | . | 62 | ? | 42
CCOC(=O)Nc1ccc2nc(N3CCCCCC3)sc2c1 | / | . | 126 | / | 34
Fc1c(F)c(F)c(/C=N/NC(=S)Nc2cccnc2)c(F)c1F | ? | . | . | ? | .
COc1ccc(Nc2nc(N)nc(SCc3nnc(C)s3)n2)cc1 | ? | . | . | . | 24.8
CN(C)c1ccc(CNC(=O)C2CCN(c3nnc(-n4cccc4)s3)CC2)cc1 | . | / | / | / | /
CSCCNC(=O)c1ccc2nc(C3CCCCC3)oc2c1 | . | . | 85.5 | ? | 20.1
CC(=O)Nc1cc2c(=O)n(Cc3ccccc3)c(C)nc2cc1N1CCOCC1 | . | . | . | . | 17
CCCC(=O)c1ccc(N2CCN(S(=O)(=O)c3ccccc3)CC2)c(F)c1 | . | . | . | ? | .
O=C(Nc1ccc(N2CCCCC2)cc1)c1cncc(Br)c1 | . | . | 141 | ? | .
O=C(COC(=O)c1ccc2c(c1Cl)C(=O)c1ccccc1C2=O)NC1CC1 | . | . | 39 | . | 31
COc1ccc2nc(N(Cc3cccnc3)C(=O)c3ccco3)sc2c1 | . | / | / | / | /
CCCCN(C(=O)c1cc(=O)[nH]c2ccccc12)c1c(N)n(CCCC)c(=O)[nH]c1=O | . | . | . | . | .
CC(=O)c1c(C)[nH]c(C(=O)N2CCN(c3ccc(F)cc3)CC2)c1C | . | . | . | . | .
CSCCC(NC(=O)c1ccc([N+](=O)[O-])cc1Cl)C(=O)OCC(=O)NCCCc1ccccc1 (stereo not given) | . | .[11.6 µM] | . | . | .
Cn1nnc(NC(=S)NC(=O)c2cccc3ccccc23)n1 | . | . | . | . | .
CSc1nsc(N/N=C/c2ccc3c(c2)OCO3)c1C#N | / | . | 84 | / | 41
CCCn1c(C)cc(C(=O)COc2ncnc3sccc23)c1C | ? | . | 104.5 | . | 44.0
SMILES | Lassa entry inh | AMA1 RON2 block | Shiga inhibitor | MARV entry inh | CHX counter
CNC(=S)NNC(=O)c1sccc1C | . | . | . | . | 18
COc1ccc(S(=O)(=O)N(C)c2ccc(C(=O)NCCC(C)C)cc2)cc1 | 8.2µM | . | . | . | .
O=C1c2ccccc2S(=O)(=O)N1CCOc1ccccc1 | ? | . | . | ? | 34.9
CN(C)CCCNc1cc(-c2ccccc2)nc2cc(-c3cccc(F)c3)nn12 | / | . | . | / | .
CCn1cc(Br)c(C(=O)Nc2ccc(Cl)c(Cl)c2)n1 | ? | . | 35.4 | . | 20.9
CN1C(=O)C(=Cc2c(OCc3cnc(Cl)s3)ccc3ccccc23)C(=O)N(C)C1=O | / | . | 83 | / | 53
Brc1ccc(-c2ccc(CNCc3ccccn3)o2)cc1 | / | . | . | / | 26
Cc1nc2ccc(N=NC3=C(O)CC(C)(C)CC3=O)cc2s1 | . | . | 110 | ? | 96
COC(=O)C1=C2C=CCCN2C(=O)NC1c1ccccc1 (stereo not given) | / | / | / | . | /
CCOc1ccc(C(=O)Nc2ccc3nc(SCC(=O)N4CCOCC4)sc3c2)cc1 | . | / | / | . | /
CCOc1ccc(C(=O)OCC(=O)NC(C)C)cc1 | ? | . | . | . | .
Cc1ccsc1/C=N/NC(=O)c1ccc2c(c1)OCCO2 | ? | . | . | 3.2µM | 23
